Data taken from ChEMBL document CHEMBL3988442, “University of Dundee, Small-Polar-MMV Screening Library” (2021).

Assays:
[1] = biological target: T1, Aspartate--tRNA(Asp/Asn) ligase (Mycobacterium tuberculosis (strain ATCC 25618 / H37Rv)) (UniProt P9WFW3); assay: Assay for Asp RNA synthetase-1 from Mycobacterium tuberculosis; format: functional; design: scale not given: direction of the effect not stated beside the values; conditions: 30 µM; further: in the data most compounds retested in dose-response had high values
T1 sequence (whole entry): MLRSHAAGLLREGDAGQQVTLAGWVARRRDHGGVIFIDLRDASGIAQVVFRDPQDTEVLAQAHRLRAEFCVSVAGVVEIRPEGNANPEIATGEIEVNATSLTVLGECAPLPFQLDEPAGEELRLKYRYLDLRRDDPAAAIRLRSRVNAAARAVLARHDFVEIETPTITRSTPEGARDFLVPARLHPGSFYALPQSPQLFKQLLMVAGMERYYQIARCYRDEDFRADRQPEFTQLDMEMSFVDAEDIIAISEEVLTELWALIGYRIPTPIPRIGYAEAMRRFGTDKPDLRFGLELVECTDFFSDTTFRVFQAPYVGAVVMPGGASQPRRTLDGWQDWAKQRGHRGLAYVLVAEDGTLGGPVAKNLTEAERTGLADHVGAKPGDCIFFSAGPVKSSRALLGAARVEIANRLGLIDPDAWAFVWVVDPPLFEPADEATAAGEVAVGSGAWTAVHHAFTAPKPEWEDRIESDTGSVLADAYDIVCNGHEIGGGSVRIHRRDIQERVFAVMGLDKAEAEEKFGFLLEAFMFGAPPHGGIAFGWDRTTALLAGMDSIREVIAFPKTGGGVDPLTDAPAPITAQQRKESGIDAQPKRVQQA

[2] = biological target: Shiga toxin 2 (Escherichia coli O157:H7) (UniProt P09385+P09386); assay: E. coli 0.157:H7 Shiga Toxin SOP - stx2 screening assay; format: functional; design: scale not given: direction of the effect not stated beside the values; conditions: 30 µM

SMILES | Percent Effect [1] [%] | Percent Effect [2] [%]
Cc1n[nH]c(C)c1C1COCCN1C(=O)Cc1cccc(F)c1 (configuration not stated) | 3.85 | -14.1
CN(CCc1ccccc1)c1cnn(CC(=O)N2CCSCC2)c(=O)c1 | 8.28 | -15.1
Cc1ccc(NC2CCN(C(=O)c3c(C)noc3C)CC2)nn1 | -3.12 | 7.22
Cc1cc(C)c(CNC(=O)N(C)CC2CCCCO2)c(=O)[nH]1 (configuration not stated) | 2.7 | 28.8
Cc1noc2ncc(C(=O)N(CC3CCOC3)C3CC3)cc12 (configuration not stated) | 2.12 | 24.4
C=Cn1ncc(CN2C[C@@H]3CCCN3C[C@@H]2Cc2ccccc2)c1C | -6.18 | 2.92
CCn1cc(C(=O)NCc2csc(Br)c2)cn1 | -3.16 | 6.72
CCCn1ccc(C(=O)N2CCOC(c3nc(-c4cccs4)no3)C2)n1 (configuration not stated) | 0.28 | -0.831
CNc1nc(CNC(=O)Nc2cccc(F)c2)cs1 | -1.08 | -9.25
COCCN1CC[C@H](O)[C@@H]1Cc1ccccc1 | -4.18 | -34.6
Cc1ccc(C(O)CNCc2c(C(C)C)nn(C)c2N(C)C)cc1 (configuration not stated) | -5.77 | 10.4
CCCN(C(=O)c1ccccn1)c1nc2c(s1)CCc1c-2cnn1C | 55.9 | -72.4
N#Cc1ccc(CN2CCC(c3ccnn3CCO)CC2)cc1 | 1.21 | 23.2
COc1ncc(CN2CC[C@@](C)(O)[C@H](Oc3cccc(F)c3)C2)cn1 | 6.63 | 13
Cc1ccc(C2CCCCCN2Cc2cn(C)nc2C)cc1 (configuration not stated) | -5.2 | -29
c1cnc(N2CCC3(CCN(CC4CC4)CC3)CC2)nc1 | 0.564 | 6.17
O=C([C@H]1C[C@@H]2CCN(C3CCOCC3)C[C@@H]2O1)N1CCOCC1 | 1.17 | -10.3
CCC1=N[C@@]2(CC[C@@H]3CN(Cc4ccccc4F)C[C@@H]32)C(=O)N1CC | 3.79 | -13.9
Cc1cnn(CCNCC(O)COc2c(C)ccc(C)c2C)c1 (configuration not stated) | 1.91 | -6.89
OC(COCc1ccccc1Cl)CN1CC(n2cccn2)C1 (configuration not stated) | 0.411 | 29.1
Cc1noc(C)c1CNc1cc(N2CCCC2CO)ncn1 (configuration not stated) | -7.32 | -11.6
c1csc(-c2noc(CCCN3CCCC3Cn3cccn3)n2)c1 (configuration not stated) | -1.67 | 15.3
CC(c1nc(C2CC2)no1)N1CCN(c2ccc(C#N)cn2)CC1 (configuration not stated) | -0.15 | -13.8

SMILES | Percent Effect [1] [%] | Percent Effect [2] [%]
Cc1nc(C)n(C2CCCN(C(=O)c3csc(C(C)C)n3)C2)n1 (configuration not stated) | 7.62 | 4.53
CC(=O)Nc1nc(C2CCN(C(C)=O)CC2)cs1 | -1.69 | -0.268
CN(C)c1ccc(CNC(=O)c2ccc(Cl)cc2F)cc1 | -7.82 | 0.494
CC(NC(=O)N1CCN(c2ccccc2)CC1)c1nncn1C (configuration not stated) | 1.07 | -28.9
COCc1nc(N(C)C)ncc1C(=O)Nc1ccn(C)n1 | -1.07 | -19.2
C1CC(CN2CCO[C@H]3[C@H](OCC4CC4)CC[C@@H]32)CCO1 | 0.999 | -6.68
CC(C)Nc1nc2c(cc1C(=O)NCC1CC1)CCNCC2 | 0.611 | 2.86
Cn1ccc2c(C(=O)N3CCC(C(N)=O)CC3)cccc21 | 0.465 | -43.9
CN1CC(=O)N(c2ccccc2)CC12CCN(Cc1cccnc1)C2 (configuration not stated) | -5.22 | -7.54
CCn1nc(C)c2nnn(CC(=O)Nc3cccc(Cl)c3)c(=O)c21 | -0.523 | -43.6
CN(Cc1ccc2c(c1)OCCO2)C(=O)Cn1ccccc1=O | -7.28 | -21.6
CNc1cc2c(nn1)CCN(C(=O)C1CCCc3ccccc31)C2 (configuration not stated) | 0.0571 | 4.77
CNC(=O)CCc1cc(C)nc(C2CCCN2)n1 (configuration not stated) | 7.7 | 9.84
COc1cccc(CN2CCC3(CCN(C(=O)[C@H]4CCCO4)CC3)C2)c1 | 2.09 | -47.5
CC(Cn1cccn1)NC(=O)NCc1cccs1 (configuration not stated) | -7.69 | -7.84
CSCC[C@H](N)C(=O)NCc1cc2n(n1)CCCN(C1CCCCC1)C2 | -6.77 | 5.19
O=C(Nc1cccnc1)N1CCC(n2ccc(C(F)(F)F)n2)CC1 | -4.08 | -16.7
CN1CC(c2ccccc2)CC12CCN(C(=O)c1cncc(Cl)c1)CC2 (configuration not stated) | 0.408 | 12.5
CC(C)n1ncc2c1NC(=O)CC21C(=O)Nc2c(Cl)cccc21 (configuration not stated) | 4.56 | -7.34
Cc1nccn1CC1CCCN1CCCc1nc(-c2cccs2)no1 (configuration not stated) | 5.89 | 16.4
Cc1csc([C@@H]2C[C@@H]3CCN(C(=O)c4cc(C)on4)C[C@H]3O2)n1 | 0.801 | -17.6
O=C(NCCOc1ccc2c(c1)OCO2)C1CC(=O)N(CC2CC2)C1 (configuration not stated) | 4.55 | 24.2
O=C(c1cnco1)N1CCCC(Cc2nccs2)C1 (configuration not stated) | 1.57 | -2.47
